Assay results: the supplement of paper PMC7156485
± gives the standard deviation of the averaged measurements.

Tests used:
Details in all cases: concentration: 10 µM; 24 h
HCC1569 [1] = experiment: cell number relative to DMSO (% of DMSO); higher = more cells (less growth inhibition / toxicity)
In short: (§1)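 After 24 h at 37 °C with compounds at 10 µM, in triplicate, HCC1569 and TDF cells were fixed with 3.7% formaldehyde. Immunostaining used a rabbit anti-H1.0 antibody and an AlexaFluor 647 secondary, with DAPI, and six fields per well were imaged at ×10. H1.0 nuclear intensity or cell number is presented as percent of the plate control, from the median of replicates, with HCC1569 values smoothed for positional effects.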

TDF [2] = experiment: as above
In short: as §1

TDF [3] = experiment: H1.0 immunofluorescence intensity relative to DMSO (% of DMSO); higher = stronger H1.0 induction, active = 120 or more
In short: as §1

HCC1569 [4] = experiment: H1.0 immunofluorescence intensity relative to DMSO (% of DMSO); higher = stronger H1.0 induction, active = 140 or more
In short: as §1
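For H1.0 immunofluorescence intensity relative to DMSO in this document: TDF is a line of transformed human dermal fibroblasts of mesenchymal origin.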
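For cell number relative to DMSO in this document: TDF denotes transformed human dermal fibroblasts of mesenchymal origin.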

SMILES	cell number (HCC1569 [1])	cell number (TDF [2])	H1.0 immunofluorescence intensity (TDF [3])	H1.0 immunofluorescence intensity (HCC1569 [4])
CC12CCC3C(CCC4=C(O)C(=O)CCC43C)C1CCC2=O (centres undefined) [Formestane]	105	98.1	98.3 (inactive)	111 (inactive)
N#CC(C#N)=Cc1ccc([N+](=O)[O-])c(O)c1 [Tyrphostin AG 126]	99.1	111	102 (inactive)	103 (inactive)
COC(=O)c1cc2c(cn1)[nH]c1ccccc12 [Methyl beta-carboline-3-carboxylate]	98.8	105	90.1 (inactive)	95.3 (inactive)
CCN(CC)C(=O)NC1CC2c3cccc4[nH]cc(c34)CC2N(C)C1 (stereo not drawn) [R(+)-Terguride]	101	110	91.9 (inactive)	99.5 (inactive)
CCC1(c2ccc(N)cc2)CCC(=O)NC1=O (racemic) [DL-Aminoglutethimide]	109	102	93.1 (inactive)	109 (inactive)
CS(=O)(=O)O.S=C=Nc1cccc(C2(N3CCCCC3)CCCCC2)c1 [Metaphit methanesulfonate]	106	107	83.4 (inactive)	94.5 (inactive)
Cc1c(N)nc(C(CC(N)=O)NCC(N)C(N)=O)nc1C(=O)NC(C(=O)NC(C)C(O)C(C)C(=O)NC(C(=O)NCCc1nc(-c2nc(C(=O)NCCC[S+](C)C)cs2)cs1)C(C)O)C(OC1OC(CO)C(O)C(O)C1OC1OC(CO)C(O)C(OC(N)=O)C1O)c1cnc[nH]1.O=S(=O)([O-])O (centres undefined) [Bleomycin sulfate]	93.1	99.4	88.5 (inactive)	99.1 (inactive)
CCCCCC=CCC=CCC=CCC=CCCCC(=O)NCCc1ccc(O)c(O)c1 [Arachidonyl dopamine]	87.9	91.8	94.9 (inactive)	124 (inactive)
Cl.OCc1cnc[nH]1 [4-Imidazolemethanol hydrochloride]	99.6	102	93.3 (inactive)	94.1 (inactive)
O.O=P1(N(CCCl)CCCl)NCCCO1 (centres undefined) [Cyclophosphamide monohydrate]	79.6	61.2	116 (inactive)	103 (inactive)
Cc1cc(O)c2c(=O)c3c(O)cc(O)c4c5c(O)cc(O)c6c(=O)c7c(O)cc(C)c8c1c2c(c34)c(c78)c65 [Hypericin]	103 ± 2.1	100 ± 2.6	96.3 (inactive)	94.4 (inactive)
CC1=C2CC3C(CC=C4CC(O)CCC43C)C2CCC12OC1CC(C)CNC1C2C (centres undefined) [Cyclopamine]	104	107	94.9 (inactive)	92 (inactive)
CCCn1c(C)c(C(=O)c2cccc3ccccc23)c2ccccc21	99.3	88.2	96.2 (inactive)	100 (inactive)
CC=C1CC(C)C(C)(O)C(=O)OCC2=CCN3CCC(OC1=O)C23 (centres undefined) [Senecionine]	98.6	101	108 (inactive)	91.8 (inactive)
CC(=O)OCC12CCC(C)=CC1OC1C(O)C(OC(C)=O)C2(C)C12CO2 (centres undefined) [Diacetoxyscirpenol]	56.8	13.6	128 (active)	95.6 (inactive)
C=C1C2CC3(C1O)C1CC4C5(C)CCC(O)C4(C1N(CC)C5)C3CC2=O (centres undefined) [Songorine]	101	108	90 (inactive)	91.7 (inactive)
C[N+]1(C)CCN(c2ccccc2)CC1.[I-] [1,1-Dimethyl-4-phenyl-piperazinium iodide]	99	93	95.8 (inactive)	109 (inactive)
CC12NC(Cc3ccccc31)c1ccccc12.O=C(O)C=CC(=O)O (single isomer, unassigned; (+)) [(+)-MK-801 hydrogen maleate]	103	99	98.6 (inactive)	89.3 (inactive)
CN1Cc2c(ccc3c2OCO3)C2C(O)Cc3cc4c(cc3C21)OCO4 (single isomer, unassigned; (+)) [(+)-Chelidonine]	58	7.56	193 (active)	148 (active)
CC1OC(=O)C(C(C)C)NC(=O)C(C(C)C)OC(=O)C(C(C)C)NC(=O)C(C)OC(=O)C(C(C)C)NC(=O)C(C(C)C)OC(=O)C(C(C)C)NC(=O)C(C)OC(=O)C(C(C)C)NC(=O)C(C(C)C)OC(=O)C(C(C)C)NC1=O (centres undefined) [Valinomycin]	65	56.8	108 (inactive)	174 (active)
C#CCN(C)C(C)Cc1ccccc1.Cl [(R)-(-)-Deprenyl.HCl]	104	103	97.8 (inactive)	101 (inactive)
COc1ccc(C(=O)N2CCCC2=O)cc1 [Aniracetam]	100.1 ± 0.23	97.8 ± 14	92.7 (inactive)	95 (inactive)
CC12CCC3C(CC=C4CC(O)CCC43C)C1CCC2=O (centres undefined) [Dehydroepiandrosterone]	105	107	99.7 (inactive)	93.6 (inactive)
CC(C)(C)c1cc(C=C(C#N)C#N)cc(C(C)(C)C)c1O [Tyrphostin A9]	54.6	47	117 (inactive)	87.7 (inactive)
C=CC1CN2CCC1CC2C(O)c1ccnc2ccccc12 (single isomer, unassigned; (-)) [(-)-Cinchonidine]	100	99.7	101 (inactive)	100 (inactive)
CCCC(=O)OCC[N+](C)(C)C [Butyrylcholine]	101	104	92.9 (inactive)	111 (inactive)
